Test results from PubChem BioAssay (Tox21).
Records with an inconclusive call do not appear. Activity calls are given as the source filed them. Unless noted, calls come from the whole dose curve; as a rule, active = well fitted curve in the direction sought with a large enough effect in the repeat runs; inconclusive = weak or mixed curves; inactive = no such curve, though single readings can be large; an effect the other way counts as inactive or inconclusive.

Assays:
[1] = qHTS assay to identify small molecule antagonists of the sonic hedgehog signaling (Shh) pathway (AID 1259369; calls by dose curve; note: nearly all actives have a fitted effect of over 45% in size)
Summary of the method: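 3T3Gli1-Luc, conditioned-medium-stimulated, 24hr cpd, 37C/5% CO2; Gli1-driven firefly Luc luminescence after 30min RT with luciferase reagent. Cells plated 4hr before cpd.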

[2] = biological target: Estrogen receptor beta (Homo sapiens) (UniProt Q92731); assay: qHTS assay to identify small molecule agonists of the estrogen receptor beta (ER-beta) signaling pathway (AID 1259377; active = well fitted activation curve with a large enough effect in the signal ratio in the repeat runs, not every such curve was filed as active; the % refers to the signal ratio)
Sequence of Estrogen receptor beta (Homo sapiens) (Q92731 whole entry, looked up): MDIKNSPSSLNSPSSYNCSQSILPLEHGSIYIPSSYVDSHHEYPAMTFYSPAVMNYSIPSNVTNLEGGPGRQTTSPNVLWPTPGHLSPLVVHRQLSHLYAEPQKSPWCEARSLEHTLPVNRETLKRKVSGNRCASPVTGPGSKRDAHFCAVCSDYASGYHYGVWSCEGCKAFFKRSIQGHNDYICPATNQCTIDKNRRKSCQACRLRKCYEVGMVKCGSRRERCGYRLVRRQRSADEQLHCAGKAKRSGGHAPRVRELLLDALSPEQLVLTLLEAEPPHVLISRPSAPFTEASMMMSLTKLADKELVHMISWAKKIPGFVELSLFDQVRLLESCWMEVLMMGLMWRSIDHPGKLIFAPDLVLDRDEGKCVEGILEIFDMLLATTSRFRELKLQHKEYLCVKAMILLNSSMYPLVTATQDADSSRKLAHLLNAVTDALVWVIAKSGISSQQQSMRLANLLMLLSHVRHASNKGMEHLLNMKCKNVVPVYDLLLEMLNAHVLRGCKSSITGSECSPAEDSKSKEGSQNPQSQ
Summary of the method: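 HEK293T ER-beta-UAS-bla; 2% charcoal-stripped FBS; cells pre-incubated 6 hr, compound 16 hr, 37C/5% CO2; LiveBLAzer B/G FRET substrate 2 h RT; fluorescence intensity read.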

[3] = biological target: Estrogen receptor beta (Homo sapiens) (UniProt Q92731); assay: qHTS assay to identify small molecule antagonists of the estrogen receptor beta (ER-beta) signaling pathway (AID 1259378; active = well fitted inhibition curve with a large enough effect in the signal ratio in the repeat runs, not every such curve was filed as active; the % refers to the signal ratio)
Summary of the method: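 ER-beta-UAS-bla HEK293T (GripTite) cells in 2% charcoal-stripped FBS medium were preincubated 6 hr at 37C, dosed with compound, then stimulated with 1 nM E2 (final) for 16 hr; beta-lactamase reporter read by B/G FRET fluorescence after 2 hr substrate loading.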

[4] = qHTS assay to identify small molecule agonists of the androgen receptor (AR) signaling pathway in the presence of an antagonist - cell viability counter screen (AID 1259379);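 note: MDA-kb2 human breast cancer cells carrying an MMTV luciferase reporter; series mostly up to about 92 µM; nearly all actives have a fitted effect of over 25% in size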
Summary of the method: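 Cells: MDA-kb2 (MMTV-luc, AR and GR elements), 3,000/well, 5 hr settle. Added: nilutamide 3.0uM final, then compounds (15 conc.). Incubation: 16 hr, 37C, no CO2. Read-out: CellTiter-Fluor, 1 hr, fluorescence.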

[5] = qHTS assay to identify small molecule agonists of the estrogen receptor beta (ER-beta) signaling pathway - cell viability counter screen (AID 1259380); note: nearly all actives have a fitted effect of over 30% in size
Summary of the method: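 HEK293T ER-beta-UAS-bla; 2% CS-FBS; 6 hr pre-plate, 16 hr cpd at 37C/5% CO2; LiveBLAzer read first, then CellTiter-Glo 30 min RT, luminescence.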

[6] = biological target: Androgen receptor (Homo sapiens) (UniProt P10275); assay: qHTS assay to identify small molecule agonists of the androgen receptor (AR) signaling pathway in the presence of an antagonist (AID 1259381; calls by dose curve; note: nearly all actives have a fitted effect of over 15% in size)
Sequence of Androgen receptor (Homo sapiens) (P10275 whole entry, looked up): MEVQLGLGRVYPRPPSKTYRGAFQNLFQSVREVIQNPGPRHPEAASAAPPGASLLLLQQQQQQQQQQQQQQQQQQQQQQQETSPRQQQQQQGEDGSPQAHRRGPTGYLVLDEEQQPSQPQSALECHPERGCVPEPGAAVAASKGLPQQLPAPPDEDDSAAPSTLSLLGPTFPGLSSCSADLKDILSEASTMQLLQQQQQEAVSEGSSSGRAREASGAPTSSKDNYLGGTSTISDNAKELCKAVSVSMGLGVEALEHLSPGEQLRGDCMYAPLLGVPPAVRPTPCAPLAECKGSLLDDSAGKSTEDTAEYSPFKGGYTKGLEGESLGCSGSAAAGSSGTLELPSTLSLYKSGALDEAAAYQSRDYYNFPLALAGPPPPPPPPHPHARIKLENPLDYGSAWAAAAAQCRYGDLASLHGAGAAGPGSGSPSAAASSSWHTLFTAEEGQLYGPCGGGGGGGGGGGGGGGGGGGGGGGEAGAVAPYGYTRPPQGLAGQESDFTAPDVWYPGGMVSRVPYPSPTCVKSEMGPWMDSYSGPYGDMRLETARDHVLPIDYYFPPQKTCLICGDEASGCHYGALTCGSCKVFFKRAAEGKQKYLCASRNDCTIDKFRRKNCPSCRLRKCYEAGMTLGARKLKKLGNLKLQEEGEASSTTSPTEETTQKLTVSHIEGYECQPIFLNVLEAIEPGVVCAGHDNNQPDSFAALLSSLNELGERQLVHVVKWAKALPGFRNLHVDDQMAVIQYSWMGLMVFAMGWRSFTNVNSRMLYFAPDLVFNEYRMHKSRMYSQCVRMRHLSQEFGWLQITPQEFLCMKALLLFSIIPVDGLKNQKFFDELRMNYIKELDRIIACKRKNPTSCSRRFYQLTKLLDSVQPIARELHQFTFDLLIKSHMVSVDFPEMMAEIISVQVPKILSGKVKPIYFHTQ
Summary of the method: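 MDA-kb2 cells, 3,000/well, rested 5hr at 37C/0% CO2 → nilutamide 3.0uM final or buffer → compounds, 15 conc. → 16hr at 37C → ONE-Glo, 30min RT → luminescence.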

[7] = qHTS assay to identify small molecule antagonists of the estrogen receptor beta (ER-beta) signaling pathway - cell viability counter screen (AID 1259382); note: series mostly up to about 92 µM; nearly all actives have a fitted effect of over 55% in size
Summary of the method: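 Cells: ER-beta-UAS-bla HEK293T, 2,000/well, 2% CS-FBS, 6 hr settle. Cpd + E2 (1nM final), 16 hr, 37C/5% CO2. Bla FRET substrate 2 hr RT, then CellTiter-Glo 30 min RT, luminescence.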

[8] = biological target: Estrogen receptor (Homo sapiens) (UniProt P03372); assay: qHTS assay to identify small molecule agonists of the estrogen receptor alpha (ER-alpha) signaling pathway in the presence of an antagonist (AID 1259383; calls by dose curve; note: top concentration of the series differs between compounds; nearly all actives have a fitted effect of over 15% in size)
Sequence of Estrogen receptor (Homo sapiens) (P03372 whole entry, looked up): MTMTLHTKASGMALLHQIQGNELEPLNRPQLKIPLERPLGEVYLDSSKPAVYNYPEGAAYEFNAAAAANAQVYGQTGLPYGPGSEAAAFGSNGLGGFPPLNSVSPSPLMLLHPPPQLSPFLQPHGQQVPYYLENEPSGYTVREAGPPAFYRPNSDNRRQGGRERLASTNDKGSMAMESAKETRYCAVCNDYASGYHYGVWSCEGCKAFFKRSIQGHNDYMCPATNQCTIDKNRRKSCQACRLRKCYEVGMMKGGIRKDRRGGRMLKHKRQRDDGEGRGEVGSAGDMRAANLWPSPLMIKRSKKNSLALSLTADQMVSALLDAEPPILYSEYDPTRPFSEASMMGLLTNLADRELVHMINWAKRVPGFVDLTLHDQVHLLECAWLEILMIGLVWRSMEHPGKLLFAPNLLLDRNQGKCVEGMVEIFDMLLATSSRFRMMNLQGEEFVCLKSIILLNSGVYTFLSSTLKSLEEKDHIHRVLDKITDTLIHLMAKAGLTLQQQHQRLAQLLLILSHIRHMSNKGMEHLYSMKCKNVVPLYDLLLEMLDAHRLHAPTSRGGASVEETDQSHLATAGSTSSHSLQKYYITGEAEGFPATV
Summary of the method: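 VM7Luc4E2, endog. ER-alpha + 4×ERE-luc; charcoal-stripped FBS, phenol red-free, 5 d; 24hr plating; +10.0nM ICI-182,780 (final); cpds 15 conc, 22hr, 37C/5% CO2; ONE-Glo luminescence.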

[9] = biological target: Thyrotropin receptor (Homo sapiens) (UniProt P16473); assay: qHTS assay to identify small molecule antagonists of the thyroid stimulating hormone receptor (TSHR) signaling pathway (AID 1259385; calls by dose curve; note: nearly all actives have a fitted effect of over 20% in size)
Sequence of Thyrotropin receptor (Homo sapiens) (P16473 whole entry, looked up): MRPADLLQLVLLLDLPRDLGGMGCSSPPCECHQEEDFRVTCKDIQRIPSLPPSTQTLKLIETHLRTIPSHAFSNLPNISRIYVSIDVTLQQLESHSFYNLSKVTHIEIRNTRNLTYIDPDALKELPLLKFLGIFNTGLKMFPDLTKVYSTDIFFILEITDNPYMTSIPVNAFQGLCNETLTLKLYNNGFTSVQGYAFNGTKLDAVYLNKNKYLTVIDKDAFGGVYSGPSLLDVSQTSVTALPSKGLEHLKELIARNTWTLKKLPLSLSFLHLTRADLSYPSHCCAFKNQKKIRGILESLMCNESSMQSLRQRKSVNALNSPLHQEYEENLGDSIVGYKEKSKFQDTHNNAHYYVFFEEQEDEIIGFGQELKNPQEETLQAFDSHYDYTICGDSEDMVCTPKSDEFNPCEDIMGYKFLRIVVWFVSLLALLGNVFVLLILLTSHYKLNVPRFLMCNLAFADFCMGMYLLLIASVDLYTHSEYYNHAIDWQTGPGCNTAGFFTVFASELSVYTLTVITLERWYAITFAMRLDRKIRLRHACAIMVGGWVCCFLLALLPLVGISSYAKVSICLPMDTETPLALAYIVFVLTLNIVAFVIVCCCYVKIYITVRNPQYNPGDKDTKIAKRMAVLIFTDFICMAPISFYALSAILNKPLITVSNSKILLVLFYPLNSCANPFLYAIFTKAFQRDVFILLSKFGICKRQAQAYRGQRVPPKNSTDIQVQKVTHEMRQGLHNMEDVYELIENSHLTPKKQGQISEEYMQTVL
Summary of the method: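 TSHR-HEK293 cells were plated and held 18 h at 37C/5% CO2, then given compound plus Ro20-1724 and stimulated with TSH at 1.5 ng/mL final. After 30 min at room temperature, cAMP was detected with cAMP-d2/anti-cAMP-cryptate (1 h) by fluorescence.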

[10] = qHTS assay to identify small molecule antagonists of the progesterone receptor (PR) signaling pathway - cell viability counter screen (AID 1346798);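 note: HEK293T PR-UAS-bla cells stimulated with the agonist R5020; series mostly up to about 92 µM; nearly all actives have a fitted effect of over 50% in size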
Summary of the method: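 HEK293T PR-UAS-bla, 2% charcoal-stripped FBS; 4 hr pre-plate; cpd + R5020, 16 h 37C; LiveBLAzer read first; then CellTiter-Glo 30 min RT, luminescence.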

[11] = qHTS assay to identify small molecule agonists of the progesterone receptor (PR) signaling pathway - cell viability counter screen (AID 1346799; calls by dose curve; note: nearly all actives have a fitted effect of over 45% in size)
Summary of the method: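 Luminescence from CellTiter-Glo, added after the beta-lactamase FRET read in the same wells, gave cytotoxicity in PR-UAS-bla HEK293T cells treated with compounds for 16 hr at 37C.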

[12] = qHTS assay to identify small molecule antagonists of the TGF-beta/Smad signaling pathway - cell viability counter screen (AID 1346824); note: nearly all actives have a fitted effect of over 50% in size
Summary of the method: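 SBE-bla HEK 293T cells were plated overnight at 37 C, then given compounds in DMSO plus TGF-beta1 (added as 0.25 ng/mL solution) for 5 hr. After the bla read, CellTiter-Glo was added to the same wells and luminescence read after 30 min at room temperature.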

[13] = qHTS assay to identify small molecule agonists of the TGF-beta/Smad signaling pathway - cell viability counter screen (AID 1346829); note: top concentration of the series differs between compounds; nearly all actives have a fitted effect of over 45% in size
Summary of the method: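 HEK 293T SBE-bla line, 5 hr compound exposure at 37 C, multiplexed CellTiter-Glo viability read by luminescence.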

[14] = qHTS assay to identify small molecule agonists of the TGF-beta/Smad signaling pathway (AID 1346859; active = well fitted activation curve with a large enough effect in the signal ratio in the repeat runs, not every such curve was filed as active; the % refers to the signal ratio; note: series mostly up to about 77 µM)
Summary of the method: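 SBE-bla HEK 293T, 4,000 cells/well, plated o/n; cpd in DMSO, 5 hr, 37 C/5% CO2; B/G FRET substrate 2 hr RT; ex 405, em 460/530 nm.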

[15] = biological target: Thyrotropin-releasing hormone receptor (Homo sapiens) (UniProt P34981); assay: qHTS assay to identify small molecule antagonists of the thyrotropin-releasing hormone receptor (TRHR) signaling pathway (AID 1346877; active = well fitted inhibition curve with a large enough effect in the repeat runs, not every such curve was filed as active; note: series mostly up to about 51 µM)
Sequence of Thyrotropin-releasing hormone receptor (Homo sapiens) (P34981 whole entry, looked up): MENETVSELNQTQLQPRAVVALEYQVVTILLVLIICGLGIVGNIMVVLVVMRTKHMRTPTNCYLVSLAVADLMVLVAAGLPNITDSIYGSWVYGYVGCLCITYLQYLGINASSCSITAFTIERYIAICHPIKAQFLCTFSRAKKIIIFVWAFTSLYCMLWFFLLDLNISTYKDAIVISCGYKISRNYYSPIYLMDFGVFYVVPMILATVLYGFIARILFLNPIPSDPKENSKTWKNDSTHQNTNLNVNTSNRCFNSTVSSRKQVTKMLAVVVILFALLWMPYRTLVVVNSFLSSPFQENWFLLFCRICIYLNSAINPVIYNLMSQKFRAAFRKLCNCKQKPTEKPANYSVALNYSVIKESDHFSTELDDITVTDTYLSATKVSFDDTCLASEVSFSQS
Summary of the method: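 Intracellular calcium fluorescence, read kinetically every second over 3 min, reports TRH-evoked signalling in HEK293 cells carrying TRHR. Test compounds were added 5 min ahead of a 1 nM TRH challenge.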

[16] = biological target: Thyrotropin-releasing hormone receptor (Homo sapiens) (UniProt P34981); assay: qHTS assay to identify small molecule agonists of the thyrotropin-releasing hormone receptor (TRHR) signaling pathway (AID 1346891; calls by dose curve; note: series mostly up to about 58 µM)
Summary of the method: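 Intracellular calcium rise, read as fluorescence every second for 3 min, served as the agonist signal in dye-loaded HEK293 cells expressing TRHR; each compound ran at 15 concentrations in triplicate.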

[17] = qHTS assay to identify small molecule agonists of the estrogen receptor alpha (ER-alpha) signaling pathway in the presence of an antagonist - cell viability counter screen (AID 1259386);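 note: series mostly up to about 92 µM; cells exposed to compounds for 22 h at 37 °C before the viability read; nearly all actives have a fitted effect of over 30% in size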
Summary of the method: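 VM7Luc4E2, stripped-serum pre-culture 5 d; 24hr plating; +ICI-182,780 10.0nM final; cpds 15 conc, 22hr, 37C/5% CO2; CellTiter-Fluor added at 21hr, fluorescence 1hr later.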

[18] = biological target: Progesterone receptor (Homo sapiens) (UniProt P06401); assay: qHTS assay to identify small molecule agonists of the progesterone receptor (PR) signaling pathway (AID 1346784; calls by dose curve; note: nearly all actives have a fitted effect of over 30% in size)
Sequence of Progesterone receptor (Homo sapiens) (P06401 whole entry, looked up): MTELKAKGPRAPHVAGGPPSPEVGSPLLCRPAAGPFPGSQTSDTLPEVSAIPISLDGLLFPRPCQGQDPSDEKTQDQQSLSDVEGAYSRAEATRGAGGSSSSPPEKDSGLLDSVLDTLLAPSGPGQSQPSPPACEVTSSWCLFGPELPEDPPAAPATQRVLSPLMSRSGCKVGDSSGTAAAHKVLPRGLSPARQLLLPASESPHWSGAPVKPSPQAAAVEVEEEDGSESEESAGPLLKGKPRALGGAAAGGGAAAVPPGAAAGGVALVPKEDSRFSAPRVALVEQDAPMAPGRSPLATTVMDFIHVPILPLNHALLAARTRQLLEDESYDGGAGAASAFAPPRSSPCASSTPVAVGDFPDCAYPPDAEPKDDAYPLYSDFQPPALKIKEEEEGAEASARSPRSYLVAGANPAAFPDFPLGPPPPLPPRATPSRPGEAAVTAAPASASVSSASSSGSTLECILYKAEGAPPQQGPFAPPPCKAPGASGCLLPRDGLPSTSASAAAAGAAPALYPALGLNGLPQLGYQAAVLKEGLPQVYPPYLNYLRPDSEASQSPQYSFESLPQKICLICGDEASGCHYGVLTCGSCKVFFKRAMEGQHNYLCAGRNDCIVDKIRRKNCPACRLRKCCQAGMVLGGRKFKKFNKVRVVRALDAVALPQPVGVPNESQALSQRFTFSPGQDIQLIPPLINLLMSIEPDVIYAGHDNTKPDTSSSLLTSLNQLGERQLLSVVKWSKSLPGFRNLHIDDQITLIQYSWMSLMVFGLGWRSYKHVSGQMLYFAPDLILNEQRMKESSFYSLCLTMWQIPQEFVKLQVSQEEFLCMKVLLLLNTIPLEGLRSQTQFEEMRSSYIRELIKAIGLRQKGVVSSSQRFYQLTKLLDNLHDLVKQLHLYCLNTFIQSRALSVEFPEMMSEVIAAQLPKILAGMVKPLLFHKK
Summary of the method: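 Beta-lactamase reporter read-out: after 16 hr compound treatment at 37C and a further 2 hr at room temperature with LiveBLAzer B/G FRET substrate, fluorescence was measured in PR-UAS-bla HEK 293T cells grown in 2% charcoal-stripped serum.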

[19] = biological target: Progesterone receptor (Homo sapiens) (UniProt P06401); assay: qHTS assay to identify small molecule antagonists of the progesterone receptor (PR) signaling pathway (AID 1346795; active = well fitted inhibition curve with a large enough effect in the signal ratio in the repeat runs, not every such curve was filed as active; the % refers to the signal ratio)
Summary of the method: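 Read-out is fluorescence from the LiveBLAzer B/G FRET substrate, cleaved by a UAS-controlled beta-lactamase in PR-UAS-bla HEK293T cells after 16 hr exposure to compound plus 1 nM promegestone (final), followed by 2 hr at room temperature.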

[20] = qHTS assay to identify small molecule agonists or antagonists of the thyroid stimulating hormone receptor (TSHR) signaling pathway - wild type cell line counter screen (AID 1259384; calls by dose curve)
Summary of the method: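 Wild-type HEK293 cells were plated 18 h at 37 C/5% CO2, pin-dosed with compound plus Ro20-1724 medium, held 30 min at room temperature, then given cAMP-d2 and anti-cAMP-cryptate; fluorescence was read after 1 h. Fifteen concentrations, triplicate.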

Measured: Potency

NP(N)(=O)NC(=O)c1ccc(F)cc1
not listed: [17] | [18] | [19] | [20]
inactive: all other assays above

C=CCN1C[C@H](C)N([C@H](c2ccc(C(=O)N(CC)CC)cc2)c2cccc(OC)c2)C[C@H]1C
not listed: [6] | [11] | [14] | [20]
inactive: all other assays above

O=C(Cc1ccccc1)OCCc1ccccc1
not listed: [6]
inactive: all other assays above

COc1ccccc1N1CCNCC1
not listed: [6] | [8] | [14]
inactive: all other assays above

CCCCCCCCCCCCN(C)C
not listed: [6] | [14] | [18] | [19]
inactive: all other assays above

CCCCCBr
not listed: [3] | [9] | [14] | [17] | [18]
inactive: all other assays above

CCC(C)Cl (stereo not given)
not listed: [6] | [20]
inactive: all other assays above

C=CCOC(=O)C(C)(C)OC(=O)c1cc(-n2c(=O)cc(C(F)(F)F)n(C)c2=O)ccc1Cl
not listed: [3] | [5] | [6] | [9] | [18] | [19] | [20]
inactive: all other assays above
